NFkB binder = binders of human NF-kappa-B p105; Small molecule microarray, anti-His fluorescence binding; P19838; 17,000 compounds, 1.3% hits; calls only;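 active means spot fluorescence over background significantly raised, with a chance value under 7% in all four replicate spots of the compound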;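 further: probe protein is his-tagged human p50 processed subunit at 1 µg/ml; raw spot fluorescence signals with no normalization applied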
STAT3 binder = binds human STAT3 on microarray | 17,000 compounds, 0.2% hits | Small molecule microarray, His-STAT3 binding, anti-His fluorescence | AID 624138 | calls only | P40763;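 active means compounds whose four printed spots each show fluorescence over background unusually high for their array block, chance value under 7%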
mut p53 SMM = mutant p53 (human) binding; small molecule microarray binding, anti-GST fluorescence; 17,000 compounds, 0.4% hits; calls only;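 active means compounds whose four printed spots each glow above background more than chance allows, each with a p-value under 7%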
c-Myc SMM = binds human c-Myc on microarray. small molecule microarray, His-c-Myc binding, anti-His fluorescence. calls only. 17,000 compounds, 1.5% hits. AID 624141;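 active means spot fluorescence over background with P-value below 7% in all four replicate spots, showing protein binding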;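 further: score is binary with 100 for all four spots passing and 0 otherwise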
Target sequence (P01106 whole entry, looked up): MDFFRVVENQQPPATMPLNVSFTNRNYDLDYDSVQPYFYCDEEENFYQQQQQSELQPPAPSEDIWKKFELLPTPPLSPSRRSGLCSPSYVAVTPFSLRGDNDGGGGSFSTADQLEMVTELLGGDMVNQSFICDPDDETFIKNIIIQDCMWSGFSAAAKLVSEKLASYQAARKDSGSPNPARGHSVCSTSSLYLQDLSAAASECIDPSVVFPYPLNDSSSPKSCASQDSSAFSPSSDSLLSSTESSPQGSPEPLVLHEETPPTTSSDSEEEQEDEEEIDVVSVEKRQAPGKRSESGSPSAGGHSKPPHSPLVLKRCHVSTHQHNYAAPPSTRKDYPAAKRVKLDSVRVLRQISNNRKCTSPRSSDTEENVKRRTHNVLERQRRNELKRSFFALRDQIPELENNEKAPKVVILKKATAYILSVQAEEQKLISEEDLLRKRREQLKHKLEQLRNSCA
* marks the source's active call; other numbers are inactive results; i = inactive; + = active, no number. Rows were chosen to be rich in hits. Some 2.1% of all compounds tested hit in one or more screens of this group.

SMILES	NFkB binder	STAT3 binder	mut p53 SMM	c-Myc SMM
Cc1nc2nc[nH]n2c(=O)c1NS(=O)(=O)c1cccs1	i	i	i	i
CC(Sc1nnc(-c2ccc(Br)cc2)n1-c1ccccc1)C(=O)O (stereo not drawn)	i	i	i	i
C[C@@H]1CN([C@H](C)CO)C(=O)c2cccc(NC(=O)NC3CCCCC3)c2O[C@@H]1CN(C)C(=O)Nc1ccc(C(F)(F)F)cc1	i	i	i	i
C[C@@H]1CCCCO[C@H](CN(C)C(=O)Nc2ccccc2)[C@@H](C)CN([C@@H](C)CO)C(=O)c2cc(NC(=O)CCC(F)(F)F)ccc2O1	i	i	i	+
COc1ccccc1NC(=O)c1c(C)nc(Nc2nc3ccccc3o2)nc1C	i	i	i	i
O=C(CSc1ccc([N+](=O)[O-])cn1)N1CCc2ccccc21	i	i	i	i
CCc1ccc(C(Nc2cc(C)ccn2)c2ccc3cccnc3c2O)cc1 (stereo not drawn)	i	i	+	i
C/C=C(\C)C(=O)O[C@@H]1[C@@H](OC(C)=O)C2[C@@]3(C)CC[C@H](OC4CC(OC)C(OC5CC(OC)C(OC6CC(OC)C(OC7OC(C)C(OC8OC(CO)C(O)C(O)C8O)C(OC)C7O)C(C)O6)C(C)O5)C(C)O4)CC3=CC[C@@]2(O)[C@@]2(O)CC[C@H](C(C)=O)[C@@]12C (stereo partly drawn)	+	i	i	+
C[C@@H]1CN([C@@H](C)CO)C(=O)c2cc(NC(=O)c3ccncc3)ccc2O[C@@H](C)CCCCO[C@H]1CN(C)C(=O)CCC(F)(F)F	i	i	i	i
C[C@@H]1CCCCO[C@@H](CN(C)C(=O)Nc2ccc(C(F)(F)F)cc2)[C@H](C)CN([C@@H](C)CO)C(=O)c2cc(NS(C)(=O)=O)ccc2O1	i	i	i	+
CC(C)OC(=O)c1cn(Cc2c(F)cccc2F)c2sc(-c3ccc(NC(=O)C(C)C)cc3)c(CN(C)Cc3ccccc3)c2c1=O	+	i	i	+
COc1cc2c(cc1OC)CN(C(=O)[C@@H]1[C@H]3C(=O)O[C@H](c4ccccc4)[C@H](c4ccccc4)N3[C@H](c3ccccc3OCCO)[C@@]13C(=O)Nc1ccc(C#CCCO)cc13)CC2	i	i	i	i
C[C@@H]1CCCCO[C@H](CN(C)C(=O)CCC(F)(F)F)[C@@H](C)CN([C@H](C)CO)C(=O)c2cc(NC(=O)CCC(F)(F)F)ccc2O1	+	i	+	+
CO[C@@H]1CC(OC2CCC3(C)C(CCC45CCC(C6=CC(=O)OC6)C(C)(CCC43)C5=O)C2)O[C@H](C)[C@@H]1O[C@@H]1O[C@H](CO[C@@H]2O[C@H](CO)[C@@H](O)[C@H](O)[C@H]2O)[C@@H](O)[C@H](O)[C@H]1O (stereo partly drawn)	i	i	i	i
NCCCN(Cc1ccco1)C1CCCC1	i	i	i	+
C[C@@H]1CCCCO[C@H](CN(C)CC2CC2)[C@@H](C)CN([C@H](C)CO)C(=O)c2cc(NC(=O)Nc3cccc4ccccc34)ccc2O1	i	i	i	i
COc1ccccc1CC(=O)Nc1cc(Cl)ccc1O	i	i	i	i
C[C@H](CO)N1C[C@H](C)[C@@H](CN(C)C(=O)NC2CCCCC2)Oc2c(NC(=O)Nc3ccc(C(F)(F)F)cc3)cccc2C1=O	+	i	i	+
CC(C)(C)[C@@H]1C=C(C(=O)O)O[C@H](OCc2ccc(CO)cc2)C1	+	i	i	i
CCC(C)C(O)C(C)(O)/C=C/C1=CC2=C(Cl)C(=O)C(C)(O)C(O)C2=CO1 (stereo not drawn)	i	i	i	i
CC1(O)CC(=O)c2c(ccc3c2C(=O)c2cccc(O)c2C3=O)C1 (stereo not drawn)	i	i	i	i
C[C@@H]1CCCCO[C@H](CN(C)C(=O)c2ccccc2)[C@H](C)CN([C@@H](C)CO)C(=O)c2cc(NC(=O)Nc3ccc(F)cc3)ccc2O1	+	i	i	i
COC(=O)C(CC#Cc1ccc2c(c1)[C@]1(C(=O)N2)[C@H](C(=O)N2CCc3cc(OC)c(OC)cc3C2)[C@H]2C(=O)O[C@H](c3ccccc3)[C@H](c3ccccc3)N2[C@@H]1c1ccc(OCCO)cc1)C(=O)OC	i	i	i	i
C=C[C@](C)(CC[C@@]1(C)[C@H](C)C[C@H](O[C@@H]2O[C@@H](C)[C@H](O[C@@H]3O[C@H](COC(C)=O)[C@@H](O)[C@H](O)[C@H]3O)[C@@H](O)[C@H]2O)[C@@]2(C)C(C)=CCC[C@H]12)O[C@@H]1O[C@H](C)[C@H](O[C@@H]2O[C@@H](C)[C@H](O)[C@@H](O)[C@H]2O)[C@H](O)[C@H]1O	i	i	i	i
C[C@@H]1CN([C@H](C)CO)C(=O)Cc2cc(NC(=O)CCN3CCOCC3)ccc2O[C@H]1CN(C)Cc1ccc(-c2ccccc2)cc1	i	i	i	i
CC1OC(OC2C(OC(=O)C34CCC(C)(C)CC3C3=CCC5C6(C)CCC(OC7OC(CO)C(OC8OC(C(=O)O)C(OC9OCC(O)C(O)C9O)C(O)C8O)C(O)C7O)C(C)(CO)C6CCC5(C)C3(C)CC4)OC(COC3OCC(O)C(O)C3O)C(O)C2O)C(O)C(O)C1O (stereo not drawn)	i	i	i	i
C[C@@H]1CN([C@@H](C)CO)C(=O)c2cc(NC(=O)c3ccccc3)ccc2O[C@@H](C)CCCCO[C@H]1CN(C)CC1CCCCC1	i	i	i	+
C[C@@H]1CN([C@@H](C)CO)C(=O)Cc2cc(NC(=O)CCN3CCOCC3)ccc2O[C@H]1CN(C)Cc1ccc(-c2ccccc2)cc1	i	i	i	+
CC(C)Oc1ccccc1NC(=O)CSc1nnc(-c2ccccc2Cl)o1	i	i	i	i

Bioassay records from PubChem BioAssay.
